The values below come from PubChem BioAssay (NCATS).

Results filed as inconclusive are left out. Active and inactive are the calls of the source. Unless noted, calls come from the whole dose curve; as a rule, active = well fitted curve in the direction sought with a large enough effect; inconclusive = small, poorly fitted or top-dose-only effect, or another doubt; inactive = no such curve, though single readings can be large; an effect the other way counts as inactive or inconclusive.

Assay [1] addresses Ferritin light chain (Equus caballus) (UniProt P02791). Briefly: qHTS Validation Assay for Identification of Novel General Anesthetics (AID 2323). Note: series mostly up to about 77 µM. The method in brief:
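Competitive displacement of profluorescent 1-aminoanthracene (1-AMA, 50% saturated solution in PBS) from 10 uM horse-spleen apoferritin. Compounds incubated 10 min at room temperature; fluorescence read at 380 nm excitation/535 nm emission, normalized to free 1-AMA and complex, fitted with four-parameter Hill equation.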
(In general: In qHTS, concentration-response curves come from the screen itself.)

For assay [2], the target named is ATP-dependent DNA helicase Q1 (Homo sapiens) (UniProt P46063). Briefly: qHTS Validation Assay for Inhibitors of RecQ-Like Dna Helicase 1 (RECQ1) (AID 2353). The method in brief: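 50 nM RECQ1T1 preincubated 15 min with compound in Tris pH 8.0 buffer with MgCl2, DTT, Tween-20 and 2.5 ug/ml poly(dI-dC); started with 200 nM TAMRA/BHQ-2 forked duplex and 2 mM ATP. Unwinding read as fluorescence (525/598 nm), two reads 2 h apart.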

The target of assay [3] is RecQ-like DNA helicase BLM (Homo sapiens) (UniProt P54132). Briefly: qHTS Validation Assay for Inhibitors of Bloom's syndrome helicase (BLM) (AID 2364). In short, it runs like this:
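50 nM BLM preincubated 15 min at room temperature with compound in pH 8.0 Tris buffer containing 2.5 ug/ml poly(dI-dC); started with 200 nM TAMRA/BHQ-2 forked duplex and 2 mM ATP (final). Unwinding read as TAMRA fluorescence increase, two reads 2 h apart.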

The nature of assay [4]: Cytometric Cell-Based qHTS for Inhibitors of the mTORC1 Signaling Pathway in MEF (Tsc2-/-, p53-/-) Cells (AID 2660).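 Note: Tsc2 and p53 null MEFs carrying empty vector with compound for 24 h; percent of cells above a phospho-rpS6 to PI ratio cutoff in each well; series mostly up to about 38 µM.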 The method in brief:
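Percent of cells positive for normalized phospho-S6 staining is reported, with the cutoff set from rapamycin (7.5 nM) versus DMSO wells. Tsc2-/-, p53-/- MEFs received compound for 24 hrs.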

Assay [5] can be described thus: High Content Imaging Cell-Based qHTS for Inhibitors of the mTORC1 Signaling Pathway in MEF Cells (AID 2667). Note: potency is the fitted concentration of half-maximal effect. The method in brief:
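WT MEFs (Tsc2-/-, p53-/- re-expressing Tsc2), in DMEM + 10% FBS, were treated with compound for 24 h at 37 C. Cells were then fixed and stained for phospho-rpS6 Ser235/236 with propidium iodide as cell count. Values are % positive cells, with thresholds set against rapamycin-treated cells.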

Assay [6] in a line: Validation screen for inhibitors of Lassa infection (AID 463096; calls by dose curve; note: potency is the fitted concentration of half-maximal effect).
Assay [7] in a line: Validation screen for small molecules that induce DNA re-replication in MCF 10A normal breast cells (AID 463097). Note: nearly all actives have a fitted effect of over 60% in size. Note: potency is the fitted concentration of half-maximal effect. In short, it runs like this:
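Readout: Hoechst nuclear fluorescence intensity, 405 ex / 500-530 em, by scanning plate imager; re-replication scored as increase in nuclei with elevated DNA content. Cells exposed to compound 48 hr, 37 C, 5% CO2 beforehand.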

In assay [8] the target is Ubiquitin carboxyl-terminal hydrolase 2 (Homo sapiens) (UniProt O75604). The assay is described as follows: qHTS Validation Assay for Inhibitors of Ubiquitin-specific Protease USP2a Using CHOP2 as the Reporter (AID 463106). In short, it runs like this: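 USP2 core (10 nM final) was preincubated with compound 30 min at RT in pH 8.0 Tris/CaCl2/beta-ME/CHAPS buffer. Ub-CHOP2 and reporter substrate (25 nM final each) were then added, with fluorescence (Ex 485/Em 531) read after 60 min. Data were normalized to NEM full inhibition and fitted to concentration-response curves.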

Assay [9] addresses DNA polymerase III PolC-type (Bacillus subtilis (strain 168)) (UniProt P13267). The assay is described as follows: qHTS Validation Assay for the Inhibitors of DNA Replication in Gram-Positive Bacteria (AID 485295).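 Note: PicoGreen fluorescence of double-stranded DNA made on primed circular M13 template; series mostly up to about 57 µM.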 The method in brief:
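Reconstituted B. subtilis holoenzyme (Pol III, beta clamp, SSB, primase) was preincubated with compound at room temperature, then given single-stranded circular M13Gori plus dNTPs and NTPs. EDTA-containing PicoGreen stopped the reaction, and dsDNA product was read by fluorescence.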

Assay [10] concerns the target Tumor susceptibility gene 101 protein (Homo sapiens) (UniProt Q99816). The assay is described as follows: qHTS Validation Assay for Iinhibitors of HIV-1 Budding by Blocking the Interaction of PTAP/TSG101 (AID 485342; calls by dose curve). The method in brief:
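Tsg101 binding domain (10 uM final) in pH 7.5 HEPES/NaCl/Tween 20/EDTA/TCEP buffer was mixed with pin-transferred compounds, then FITC-labeled PTAP peptide (50 nM final) was added; after 20 min at r.t., fluorescence polarization was read.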

Chain of DNA polymerase III PolC-type (Bacillus subtilis (strain 168)) (P13267 whole entry, looked up): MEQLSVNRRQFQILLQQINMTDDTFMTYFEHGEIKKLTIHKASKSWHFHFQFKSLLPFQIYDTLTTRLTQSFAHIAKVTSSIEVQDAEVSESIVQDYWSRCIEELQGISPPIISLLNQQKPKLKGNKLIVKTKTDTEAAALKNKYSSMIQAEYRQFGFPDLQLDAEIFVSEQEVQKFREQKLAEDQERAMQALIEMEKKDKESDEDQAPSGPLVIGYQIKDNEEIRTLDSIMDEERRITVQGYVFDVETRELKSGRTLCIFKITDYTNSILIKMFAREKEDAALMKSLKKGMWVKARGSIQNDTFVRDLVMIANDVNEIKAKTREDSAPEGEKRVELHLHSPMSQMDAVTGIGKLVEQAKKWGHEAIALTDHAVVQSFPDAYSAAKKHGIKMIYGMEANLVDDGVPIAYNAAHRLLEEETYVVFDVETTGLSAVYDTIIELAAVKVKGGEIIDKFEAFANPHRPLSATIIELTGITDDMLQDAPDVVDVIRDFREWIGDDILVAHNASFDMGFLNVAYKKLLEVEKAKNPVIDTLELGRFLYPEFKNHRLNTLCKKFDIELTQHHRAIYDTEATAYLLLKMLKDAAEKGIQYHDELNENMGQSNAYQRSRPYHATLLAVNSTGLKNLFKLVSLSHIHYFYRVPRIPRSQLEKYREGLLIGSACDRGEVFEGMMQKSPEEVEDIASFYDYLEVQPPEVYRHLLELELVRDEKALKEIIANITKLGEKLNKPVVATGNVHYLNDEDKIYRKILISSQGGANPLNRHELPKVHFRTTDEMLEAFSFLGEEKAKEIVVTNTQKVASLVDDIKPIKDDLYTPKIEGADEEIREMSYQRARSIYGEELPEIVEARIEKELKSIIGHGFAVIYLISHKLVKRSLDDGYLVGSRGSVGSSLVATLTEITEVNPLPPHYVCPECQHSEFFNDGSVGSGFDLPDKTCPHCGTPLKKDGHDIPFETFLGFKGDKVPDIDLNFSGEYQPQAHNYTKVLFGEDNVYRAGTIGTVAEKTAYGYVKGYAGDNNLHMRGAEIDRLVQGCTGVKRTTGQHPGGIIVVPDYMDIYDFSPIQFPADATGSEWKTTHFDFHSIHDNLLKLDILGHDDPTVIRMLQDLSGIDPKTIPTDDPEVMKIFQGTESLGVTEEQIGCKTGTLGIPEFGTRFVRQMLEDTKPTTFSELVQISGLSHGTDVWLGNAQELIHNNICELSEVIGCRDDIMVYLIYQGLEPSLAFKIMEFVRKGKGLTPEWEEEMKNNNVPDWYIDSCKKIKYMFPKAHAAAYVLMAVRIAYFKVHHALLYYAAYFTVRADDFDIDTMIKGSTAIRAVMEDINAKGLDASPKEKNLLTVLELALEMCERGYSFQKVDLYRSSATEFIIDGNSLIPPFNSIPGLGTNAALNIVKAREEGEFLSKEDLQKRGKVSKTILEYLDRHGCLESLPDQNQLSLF
Chain of RecQ-like DNA helicase BLM (Homo sapiens) (P54132 whole entry, looked up): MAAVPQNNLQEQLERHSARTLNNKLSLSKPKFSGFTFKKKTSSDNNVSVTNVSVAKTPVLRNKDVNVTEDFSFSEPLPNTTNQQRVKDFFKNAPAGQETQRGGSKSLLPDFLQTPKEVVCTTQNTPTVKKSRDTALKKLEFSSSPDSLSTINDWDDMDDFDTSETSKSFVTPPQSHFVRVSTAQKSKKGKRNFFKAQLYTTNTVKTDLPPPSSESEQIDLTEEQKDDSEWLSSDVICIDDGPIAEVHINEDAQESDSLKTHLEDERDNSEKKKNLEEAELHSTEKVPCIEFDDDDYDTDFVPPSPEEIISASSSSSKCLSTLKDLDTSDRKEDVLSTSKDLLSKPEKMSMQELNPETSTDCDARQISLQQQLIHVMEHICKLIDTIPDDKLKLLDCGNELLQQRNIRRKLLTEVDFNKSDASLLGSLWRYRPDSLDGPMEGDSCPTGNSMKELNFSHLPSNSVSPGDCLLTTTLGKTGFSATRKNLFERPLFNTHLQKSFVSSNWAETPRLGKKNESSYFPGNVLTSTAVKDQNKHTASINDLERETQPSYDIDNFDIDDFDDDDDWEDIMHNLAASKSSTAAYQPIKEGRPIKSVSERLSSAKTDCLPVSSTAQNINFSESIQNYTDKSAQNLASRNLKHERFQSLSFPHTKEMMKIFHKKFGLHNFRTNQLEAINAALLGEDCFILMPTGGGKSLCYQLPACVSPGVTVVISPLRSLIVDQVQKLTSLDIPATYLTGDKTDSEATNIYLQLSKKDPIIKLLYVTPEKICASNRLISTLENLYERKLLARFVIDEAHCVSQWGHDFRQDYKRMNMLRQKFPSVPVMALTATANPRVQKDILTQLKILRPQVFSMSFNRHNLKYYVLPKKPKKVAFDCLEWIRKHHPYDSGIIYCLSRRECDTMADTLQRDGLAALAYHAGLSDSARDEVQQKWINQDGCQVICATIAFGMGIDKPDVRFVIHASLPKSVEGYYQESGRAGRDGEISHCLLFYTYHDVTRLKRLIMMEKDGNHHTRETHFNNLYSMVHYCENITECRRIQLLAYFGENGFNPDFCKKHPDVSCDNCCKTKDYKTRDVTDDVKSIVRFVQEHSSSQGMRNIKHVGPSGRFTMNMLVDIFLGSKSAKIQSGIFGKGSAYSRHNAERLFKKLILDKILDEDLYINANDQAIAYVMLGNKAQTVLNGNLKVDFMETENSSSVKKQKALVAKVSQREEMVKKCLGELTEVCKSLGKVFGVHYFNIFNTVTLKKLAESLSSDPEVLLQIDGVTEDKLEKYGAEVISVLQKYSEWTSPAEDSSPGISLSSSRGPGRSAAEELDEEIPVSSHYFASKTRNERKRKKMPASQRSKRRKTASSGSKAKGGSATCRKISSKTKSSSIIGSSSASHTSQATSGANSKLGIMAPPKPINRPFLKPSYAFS
Chain of Ubiquitin carboxyl-terminal hydrolase 2 (Homo sapiens) (O75604 whole entry, looked up): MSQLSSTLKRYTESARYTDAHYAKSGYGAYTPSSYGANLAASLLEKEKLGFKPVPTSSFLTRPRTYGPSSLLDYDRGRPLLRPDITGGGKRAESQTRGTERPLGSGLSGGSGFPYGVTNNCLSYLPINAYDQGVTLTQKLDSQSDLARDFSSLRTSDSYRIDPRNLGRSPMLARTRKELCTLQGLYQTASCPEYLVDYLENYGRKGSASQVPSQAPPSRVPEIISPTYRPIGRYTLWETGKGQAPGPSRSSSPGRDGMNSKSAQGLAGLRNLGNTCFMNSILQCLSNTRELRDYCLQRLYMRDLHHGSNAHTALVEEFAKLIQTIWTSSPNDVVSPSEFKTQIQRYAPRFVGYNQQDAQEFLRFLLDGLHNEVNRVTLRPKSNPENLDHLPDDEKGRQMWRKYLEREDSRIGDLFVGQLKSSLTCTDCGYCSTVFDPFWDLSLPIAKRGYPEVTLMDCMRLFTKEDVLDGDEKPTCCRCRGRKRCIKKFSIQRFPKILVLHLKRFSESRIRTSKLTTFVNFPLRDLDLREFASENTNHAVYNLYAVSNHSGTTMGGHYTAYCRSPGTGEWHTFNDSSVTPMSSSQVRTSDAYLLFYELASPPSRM
Chain of Tumor susceptibility gene 101 protein (Homo sapiens) (Q99816 whole entry, looked up, the tested form may be a part): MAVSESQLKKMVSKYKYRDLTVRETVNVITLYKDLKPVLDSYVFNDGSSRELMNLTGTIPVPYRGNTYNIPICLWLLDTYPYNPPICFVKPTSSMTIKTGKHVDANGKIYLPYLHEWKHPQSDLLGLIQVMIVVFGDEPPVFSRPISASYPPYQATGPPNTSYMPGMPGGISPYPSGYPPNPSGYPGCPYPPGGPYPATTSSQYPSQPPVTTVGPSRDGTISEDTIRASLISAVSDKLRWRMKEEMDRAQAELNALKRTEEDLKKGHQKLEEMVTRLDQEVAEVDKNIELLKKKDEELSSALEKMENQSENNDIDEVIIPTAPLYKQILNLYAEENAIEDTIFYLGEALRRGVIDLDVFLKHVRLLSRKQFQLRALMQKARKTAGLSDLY
Chain of ATP-dependent DNA helicase Q1 (Homo sapiens) (P46063 whole entry, looked up): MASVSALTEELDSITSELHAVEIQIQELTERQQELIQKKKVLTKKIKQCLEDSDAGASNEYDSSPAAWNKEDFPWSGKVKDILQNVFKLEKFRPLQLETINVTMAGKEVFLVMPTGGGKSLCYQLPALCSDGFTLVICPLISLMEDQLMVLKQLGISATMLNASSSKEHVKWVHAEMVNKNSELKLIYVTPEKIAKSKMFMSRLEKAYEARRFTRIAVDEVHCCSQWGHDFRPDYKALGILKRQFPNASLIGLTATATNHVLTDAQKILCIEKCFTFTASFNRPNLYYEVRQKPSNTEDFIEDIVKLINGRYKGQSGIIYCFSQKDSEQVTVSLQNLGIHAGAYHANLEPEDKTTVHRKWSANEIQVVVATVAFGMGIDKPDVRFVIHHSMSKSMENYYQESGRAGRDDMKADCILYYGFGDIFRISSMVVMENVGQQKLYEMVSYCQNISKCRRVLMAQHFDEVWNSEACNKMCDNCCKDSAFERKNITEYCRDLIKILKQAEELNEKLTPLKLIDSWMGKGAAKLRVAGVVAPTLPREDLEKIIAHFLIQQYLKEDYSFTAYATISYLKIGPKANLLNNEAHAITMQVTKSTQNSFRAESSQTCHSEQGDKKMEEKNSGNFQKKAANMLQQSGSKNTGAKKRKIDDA
Chain of Ferritin light chain (Equus caballus) (P02791 2-175 limits assumed): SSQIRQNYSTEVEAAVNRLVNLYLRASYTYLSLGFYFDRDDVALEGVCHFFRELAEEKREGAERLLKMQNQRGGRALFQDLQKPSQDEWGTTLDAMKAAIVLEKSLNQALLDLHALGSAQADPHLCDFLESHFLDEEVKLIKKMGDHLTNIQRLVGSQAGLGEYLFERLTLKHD

With `CCCC(C)(COC(N)=O)COC(=O)NC(C)C` (stereo not given), the compound was called inactive in [1], in assay [2], in [4] and in assay [10]. The Potency result in assay [3], in [5], in assay [6], in [7], in assay [8] and in [9] was “inactive” in each case.
Turning to `CCn1cc(C(=O)O)c(=O)c2ccc(C)nc21`, the compound was classed as inactive in [1] and in [2]. The Potency result in assay [6] and in assay [7] was “inactive” throughout.
Regarding `NCC(CC(=O)O)c1ccc(Cl)cc1` (stereo not given), the compound was classed as inactive in assay [1], in assay [2], in assay [4] and in assay [10]. The Potency result in assay [5], in assay [6], in assay [7], in [8] and in [9] was “inactive” in each case.
Consider `NN=C(N)N`, for which the call in assay [1], in [2], in [4] and in assay [10] was inactive. For the same compound, the Potency entry in [5], in assay [6], in [7], in assay [8] and in assay [9] was “inactive” throughout.
Consider `COc1ccc(Cc2nccc3cc(OC)c(OC)cc23)cc1OC`, for which the outcome in [1] and in assay [2] was inactive. In addition, the Potency result in assay [6] and in [7] was “inactive” each time.
For `O=c1[nH]c2ccccc2n1C1CCN(CCCC(c2ccc(F)cc2)c2ccc(F)cc2)CC1`, the outcome in [2] and in assay [10] was inactive. Besides, the Potency in assay [5] was 16.5 µM (active). Moreover, the Potency result in assay [8] was “inactive”.
Regarding `C=C(C)[C@H]1Cc2c(ccc3c2O[C@@H]2COc4cc(OC)c(OC)cc4[C@@H]2C3=O)O1`, the result in [2], in assay [4] and in [10] was inactive. Moreover, the Potency is 0.0465 µM (active) in assay [5], 5.62 µM (active) in [6] and 1.41 µM (active) in assay [7]. The Potency entry in assay [8] and in assay [9] was “inactive” in each case.
As to `c1ccc2c(c1)OCC(C1=NCCN1)O2` (stereo not given), the call in assay [1], in assay [2] and in assay [10] was inactive. Further, the Potency in assay [5] is 6.56 µM (active); in assay [6], 20 µM (active); in assay [7] it was 7.94 µM (active). For the same compound, the Potency entry in assay [8] and in [9] was “inactive” in each case.
For `OCCN1CCN(CCCN2c3ccccc3Sc3ccc(C(F)(F)F)cc32)CC1`, in assay [1], the result was inactive.
Consider `O=C1NCN(c2ccccc2)C12CCN(CC1COc3ccccc3O1)CC2` (stereo not given), for which the call in assay [1], in assay [2], in assay [4] and in [10] was inactive. Besides, the Potency entry in [5], in assay [6], in assay [7], in assay [8] and in assay [9] was “inactive” each time.
Turning to `CNCCC(Oc1ccc(C(F)(F)F)cc1)c1ccccc1` (stereo not given), the Potency entry in assay [3] is “inactive”.
Consider `N#CC(C#N)=Cc1ccc(O)c(O)c1`, for which the outcome in assay [1], in assay [2], in assay [4] and in assay [10] was inactive. In addition, the Potency entry in assay [5], in assay [6], in assay [7], in [8] and in assay [9] was “inactive” each time.
On to `CC(CCc1ccccc1)NC(C)C(O)c1ccc(O)cc1` (stereo not given), for which the call in assay [1], in [2], in assay [4] and in [10] was inactive. The Potency entry in assay [5], in assay [6], in assay [7], in assay [8] and in assay [9] was “inactive” in each case.
Turning to `CN1C[C@H](CNC(=O)OCc2ccccc2)C[C@@H]2c3cccc4c3c(cn4C)C[C@H]21`, the call in [1], in [2] and in [10] was inactive. Also, the Potency result in [5], in assay [8] and in assay [9] was “inactive” each time. Besides, the Potency in assay [7] was 15.8 µM (active).
`COC[C@H]1OC(=O)c2coc3c2[C@@]1(C)C1=C(C3=O)C2CCC(=O)[C@@]2(C)C[C@H]1OC(C)=O` (stereo not given in full): the compound was classed as inactive in [1], in [2], in assay [4] and in assay [10]. Further, the Potency result in assay [3], in [5], in assay [8] and in assay [9] was “inactive” each time.
With `NCC(O)c1ccc(O)cc1` (stereo not given), the call in assay [1], in [2], in [4] and in [10] was inactive. Also, the Potency entry in [3], in assay [5], in assay [6], in [7], in assay [8] and in assay [9] was “inactive” throughout.
